M1 antag – human M1 muscarinic receptor antagonists, primary screen, CHO-K1 cells, Fluo-8 calcium fluorescence, 1536-well. CHO-K1 hM1, ACh EC80 antagonist. inhibition, % at 3 µM. hit rate 1.3% among 360,000;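 active = percent inhibition above its own plate's cutoff, namely the mean of that plate's compound wells plus 3 SD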;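 also: peak over basal fluorescence ratio during 140 s after agonist addition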
Target sequence (P11229 whole entry, looked up): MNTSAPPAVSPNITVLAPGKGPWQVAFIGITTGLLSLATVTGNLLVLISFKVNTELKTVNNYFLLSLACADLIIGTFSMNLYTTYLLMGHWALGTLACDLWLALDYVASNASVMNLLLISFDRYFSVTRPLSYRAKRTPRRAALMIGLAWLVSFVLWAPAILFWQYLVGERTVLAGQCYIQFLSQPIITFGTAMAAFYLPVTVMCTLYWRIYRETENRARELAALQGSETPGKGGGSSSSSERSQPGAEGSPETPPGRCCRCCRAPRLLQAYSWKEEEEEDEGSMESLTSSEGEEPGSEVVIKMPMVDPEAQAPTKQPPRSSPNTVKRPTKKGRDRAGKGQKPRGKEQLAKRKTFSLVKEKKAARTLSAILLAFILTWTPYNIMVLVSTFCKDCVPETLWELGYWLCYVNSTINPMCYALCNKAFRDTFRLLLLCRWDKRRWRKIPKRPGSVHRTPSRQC
CHO-K1 Ca PAM – nonselective calcium activators in parental CHO-K1 cells, primary screen, counter-screen for M1 PAM project, cell-based, Fluo-8 calcium fluorescence, full deck, 1536-well. ATP EC20; 0% at ATP EC20, 100% at ATP max. activation, % at 3 µM. hit rate 0.02% among 360,000. AID 602247, 2012;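 active = activation above the run cutoff, the mean activation of all test compounds plus 3 SD, cut at about 40% in these data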;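 also: peak over basal fluorescence ratio in a 140 s read after ATP addition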
M1 ag – human M1 muscarinic receptor agonists, primary screen, Fluo-8 calcium fluorescence, CHO-K1 cells, HTS. AID 588814, 2011. CHO-K1 hM1, agonist mode; 0% DMSO, 100% acetylcholine EC100. hit rate 0.33% among 360,000. activation, % at 3 µM;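 active = activation above the run's mean compound activation plus 3 SD, cut at about 16% in these data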;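 also: peak over basal fluorescence ratio within a 140 s kinetic read after compound addition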
M1 PAM – human M1 muscarinic receptor positive allosteric modulators, primary screen, CHO-K1 cells, Fluo-8 calcium fluorescence, 1536-well. hit rate 0.088% among 360,000. Muscarinic acetylcholine receptor M1 (Homo sapiens), P11229. activation, % at 3 µM. AID 588819, 2011. CHO-K1 hM1, ACh EC20; 0% = ACh EC20, 100% = maximal ACh; in the data active = activation above about 19%, passing the limit was not always enough
CHO-K1 Ca ag – counter-screen for M1 agonists: effect in parental CHO-K1 cells; Fluo-8 calcium fluorescence; scaled to maximal ATP response, vehicle zero; hit rate 0.48% among 360,000; activation, % at 3 µM; in the data active = activation above about 15%;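 also: untransfected CHO-K1 host cells lacking M1 receptor as counterscreen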
CHO-K1 Ca antag – nonselective inhibitor or artifact in parental CHO-K1 cells. ATP-induced calcium, Fluo-8 fluorescence. inhibition, % at 3 µM. hit rate 0.6% among 360,000;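 active = inhibition above a per-plate cutoff, the plate's mean sample inhibition plus 3 SD, cut at about 24% in these data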
Numbers stand for hits; – = inactive. Compounds with a hit are over-represented: about 2.3% of the library has one in this group of screens.

SMILES	M1 antag	CHO-K1 Ca PAM	M1 ag	M1 PAM	CHO-K1 Ca ag	CHO-K1 Ca antag
CCCCCCCCn1c2c(c(=N)c3ccccc31)CCC2	47	–	–	–	–	31
CCOC(=O)c1ncccc1NC(=O)CC(=O)Nc1cccnc1C(=O)OCC	–	–	–	–	–	–
COc1ccc(CCNC(=O)CSc2ccc(Br)cc2)cc1OC	–	–	–	–	–	–
Cc1ccc(S(=O)(=O)c2cccc(S(=O)(=O)N3CCCC3)c2)cc1S(=O)(=O)N1CCCC1	55	–	–	–	–	–
CCOc1cccc(OCCOCCN(C)Cc2ccccc2)c1	31.1	–	–	–	–	–
COc1ccc(C(=O)NNC(=S)NC(=O)c2cc(-c3ccccc3)nc3ccccc23)cc1	–	–	–	–	30	–
O=[N+]([O-])c1ccc(C=CC=Cc2ccccc2)cc1	–	–	–	–	–	–
CN1CCN(NC(=O)c2cn(-c3ccccc3)nc2-c2ccc(OC(F)F)cc2)CC1	–	–	–	–	–	–
COc1ccc(N2CCN(C(=O)c3cc(-c4cc(OC)ccc4OC)nc4ccccc34)CC2)cc1	–	–	–	–	–	–
CN(CC(=O)NC1CCCc2ccccc21)S(=O)(=O)c1cccs1 (configuration not stated)	–	–	–	–	–	–
COc1ccc(C(N)c2csc(Nc3cc(Oc4ccccc4)ncn3)n2)cc1 (configuration not stated)	82	–	–	–	–	–
S=C(NCc1cccs1)Nc1cc(Cl)cc(Cl)c1	43.1	–	–	–	–	–
Cc1ccc(N(C(=O)C2CCCC2)C2C=CS(=O)(=O)C2)cc1 (configuration not stated)	–	–	–	–	–	–
Cc1cc(=O)[nH]c(NN=C2CCC(C(C)(C)C)CC2)n1 (configuration not stated)	–	–	–	–	19	–
CN(C)/C=N/c1nc2nccc(-c3ccc(F)cc3)n2n1	–	–	–	–	–	–
COc1ccc(C(C(=O)NCC2CCCO2)N(C(=O)CNC(=O)c2ccco2)c2ccccc2)cc1OC (configuration not stated)	–	–	–	–	–	–
COc1ccccc1CN1C[C@@H]2C[C@@H](c3ccc(C)cc3)N3CCC[C@@]23C1=O	–	–	–	–	–	–
CCn1c(SCC(=O)Nc2ccccc2)nnc1-c1cccs1	–	–	–	–	–	–
Cc1cccc(OCC(=O)NCc2ccc(F)cc2)c1	–	–	–	–	–	24
O=C(/C(=C/c1ccc(Cl)cc1)c1nc2ccccc2[nH]1)c1ccccc1	93.5	–	–	–	–	–
CN(C)Cc1cc(C(C)(C)c2ccccc2)ccc1O	43	–	–	–	–	–
Cc1[nH]c(=O)sc1C(=O)NCc1ccc([N+](=O)[O-])cc1	–	–	–	–	–	35
CCC(=O)Oc1ccc(NC(=O)c2ccco2)cc1	–	–	–	–	–	–
N#C/C(=C\Nc1ccc2cn[nH]c2c1)c1nc(-c2ccccc2)cs1	–	–	–	–	–	–
COc1ccccc1N1CCN(C(=O)[C@@H]2CCCN2C2=NS(=O)(=O)c3ccccc32)CC1	–	–	–	–	–	–
SMILES	M1 antag	CHO-K1 Ca PAM	M1 ag	M1 PAM	CHO-K1 Ca ag	CHO-K1 Ca antag
CC(C)COC(=O)N1CCCCC1c1cc(C(=O)N2CCOCC2)no1 (configuration not stated)	–	–	–	–	–	–
CS(=O)(=O)N(CC(=O)N1CCCC1)C1CCCCC1	–	–	–	–	–	–
C=CCC(O)(CCN1CCCCC1)c1ccccc1 (configuration not stated)	98	–	–	–	–	–
CC(=O)c1c(C)[nH]c(C(=O)CN(C)CC(=O)Nc2ccccc2Cl)c1C	–	–	–	–	–	–
O=C1c2cccc(OCC(=O)N3CCCc4ccccc43)c2CCN1Cc1ccc(Br)cc1	–	–	–	–	–	–
OCCC1CN(C/C(Cl)=C/c2ccccc2)CCN1C1CCCC1 (configuration not stated)	22.0	–	–	–	–	–
CNC(=O)c1c(NC(=O)C2=COCCO2)sc2c1CCCC2	–	–	–	–	–	–
Cc1cc(C(=O)COC(=O)c2ccc(O)cc2O)c(C)n1-c1ccc(OC(F)F)cc1	–	–	–	–	–	29
Cc1cc(C)nc(/N=C(\N)Nc2ccc(C(C)C)cc2)n1	–	–	–	–	16.1	–
O=C(CNC(=O)c1ccccc1F)NCCc1ccccc1F	28	–	–	–	–	–
CC1CCN(CC(=O)Nc2ccc(S(=O)(=O)N3CCCC(C)C3)cc2)CC1 (configuration not stated)	–	–	–	–	18	–
O=C(COc1c(F)c(F)cc(F)c1F)NC(=O)NC1CCCC1	31	–	–	–	–	–
Cc1nnsc1SCCNC(=O)Nc1ccc(Cl)cc1	37	–	–	–	–	–
O=C(CCc1nc(-c2ccccc2)no1)Nc1cccnc1	–	–	–	–	16	–
CC(CN1CCCCC1)OC(=O)c1cc2ccccc2o1 (configuration not stated)	37	–	–	–	–	–
CCCc1nnc(SCC(=O)Nc2nccs2)o1	–	–	–	–	–	–
Cc1ccc(OCCCNC2CCCC2)cc1	–	–	–	–	–	–
COc1ccccc1C(CNC(=O)C(C)(C)Oc1ccc(Cl)cc1)N1CCCC1 (configuration not stated)	89	–	–	–	–	–
COc1ccc(NC(=S)NC(=O)Cc2ccccc2)c(OC)c1	–	–	–	–	–	–
O=C(CSc1nnc(-c2cccs2)n1-c1ccccc1)N1CCCC1	–	–	–	–	–	–
CCOC(=O)c1c(C)cc2c(CO)n[nH]c(=O)c2c1C	–	–	–	–	–	–
CC(C)CC(N)c1csc(NC(=O)c2cc(C(C)(C)C)nn2Cc2ccccc2)n1 (configuration not stated)	–	–	–	–	–	–
CCCCCC[N+](C)(C)CC/C=C1/c2ccccc2Sc2ccc(Cl)cc21	99	–	–	–	–	–
Cc1cc2c(NC(=O)Nc3ccc(C(F)(F)F)cc3)cccc2nn1	–	–	–	–	–	32
Cn1c(=O)[nH]c(=O)c2c1nc(N1CCCCC1)n2C/C=N/NC(=O)c1cc(Br)ccc1O	–	–	–	–	26.0	–
COc1ccc(OC(=O)c2cccc(S(=O)(=O)N3CC(C)OC(C)C3)c2)cc1 (configuration not stated)	–	–	–	–	–	–
Cc1nc2ccccc2c(=O)n1NC(=O)c1cccc(Cl)c1	–	–	–	–	–	–

Source: PubChem BioAssay
